These sequences were tested against CASP8 (assay: pooled miR-30 sensor sort-seq; sequence = guide strand). Conditions: shRNA.
TAATGATTTAAAATAATCCAAG showed a sensor-assay potency score (higher = more potent) of -1.15.
TTCTTGTCATCCTTGTTGCTTA gave a sensor-assay potency score (higher = more potent) of -0.496.
For TAACCTGCCTAACTCCACGTGC, the sensor-assay potency score (higher = more potent) was -0.566.
With TAAACTTTGTCCAAAGTCTGTG the sensor-assay potency score (higher = more potent) was -0.0888.
TAGTTGATAGATAACAATCTGA was tested, and the sensor-assay potency score (higher = more potent) was -0.246.
Work on TTTCTTGTCATCCTTGTTGCTT yielded a sensor-assay potency score (higher = more potent) of -0.189.
TAGATTTGCTCTACTGTGCAGT showed a sensor-assay potency score (higher = more potent) of 0.44.
TTGAGGTGATGATAAATCCATT was tested, and the sensor-assay potency score (higher = more potent) was -0.92.

These sequences were tested against CASQ1 in the same assay as above. Conditions: shRNA.
TAATGCTCTGAGTCTTTGCTCT gave a sensor-assay potency score (higher = more potent) of -0.39.
ATGCTCTGAGTCTTTGCTCTTG gave a sensor-assay potency score (higher = more potent) of -1.26.
TTGACAATCTCCTCTTCGCTAT was tested, and the sensor-assay potency score (higher = more potent) was -0.427.
For TACTTCTTGAACACATTCTTGT, the sensor-assay potency score (higher = more potent) was 0.247.
TTCATGGTAGAGGAGTGCCAGC showed a sensor-assay potency score (higher = more potent) of -1.44.
Sequence TTGTAATGCTCTGAGTCTTTGC has a sensor-assay potency score (higher = more potent) of -1.04.
Sequence AACACATTCTTGTAGTTCTTTG has a sensor-assay potency score (higher = more potent) of -0.85.
TTCTTGAACACATTCTTGTAGT was tested, and the sensor-assay potency score (higher = more potent) was 0.249.
TAGTTCTTTGCATTGACATTGA showed a sensor-assay potency score (higher = more potent) of -0.428.
ATACTTCTTGAACACATTCTTG gave a sensor-assay potency score (higher = more potent) of -1.25.
TAGGACATCAAGCAGAAACTCC was tested, and the sensor-assay potency score (higher = more potent) was -0.771.
Work on TTGAGAGTCTCTAAGAACTCGA yielded a sensor-assay potency score (higher = more potent) of -0.0687.
TACATTAACAAGTGATTGCTGA gave a sensor-assay potency score (higher = more potent) of 0.512.
Work on TTGATCACACGGTCCACACCAT yielded a sensor-assay potency score (higher = more potent) of -0.226.
TTCTCAGAGTCTACCAGCCCGA showed a sensor-assay potency score (higher = more potent) of -1.38.
Sequence ATCCTTCTCAGAGTCTACCAGC has a sensor-assay potency score (higher = more potent) of -1.1.
For TTGTCTTCTAGGACTTGGGCTG, the sensor-assay potency score (higher = more potent) was -0.338.
Work on TTGTGAGGCCTTGTCATCCTCG yielded a sensor-assay potency score (higher = more potent) of -0.34.
Sequence TTCTTTGCCACCTTGCTGTCGA has a sensor-assay potency score (higher = more potent) of 0.0735.
TCTCTAAGAACTCGAAACCATC was tested, and the sensor-assay potency score (higher = more potent) was -1.47.
TACAGGATTAGAGAGAGTGGGG showed a sensor-assay potency score (higher = more potent) of -0.52.
For TAGCCAATGAGTTTGATCTCAT, the sensor-assay potency score (higher = more potent) was -0.312.
TTCACCTTCAATCAATTCCACA was tested, and the sensor-assay potency score (higher = more potent) was -1.32.

Each sequence was assayed against CBL in the same assay as above. Conditions: shRNA.
Work on TTTGTGAATGAATTTCTGGAGC yielded a sensor-assay potency score (higher = more potent) of -0.665.
TTACATAGTTGGAATGTGGAGC was tested, and the sensor-assay potency score (higher = more potent) was 0.417.
In the case of TTTCACTTCGTCATACGTCAAA, the sensor-assay potency score (higher = more potent) is reported as -0.674.
TGTTGTAGGATCACCATCCAGA gave a sensor-assay potency score (higher = more potent) of 0.05.
In the case of ATCTTGACAAGATAGTACGGAG, the sensor-assay potency score (higher = more potent) is reported as -1.09.
Sequence ATGCACTTCATGTAGAGCCTGT has a sensor-assay potency score (higher = more potent) of 0.672.
TTCCTGAGCAAAGAGGACCAGG showed a sensor-assay potency score (higher = more potent) of -0.903.
With TTTGGGTTCTGACACAACCGCA the sensor-assay potency score (higher = more potent) was -1.29.
Work on TTTCTTCATCAAATTCTCCATA yielded a sensor-assay potency score (higher = more potent) of -0.795.
Note: reference of the scale not given here.
